# Over roughly 2,900 compounds, “NF-kB SEAP reporter activity, fold change vs agonist alone” has its median near 0.99; the highest 2% begin near 2.6. This is one part of a sample in which the highest values are shown more often than they occur.
# Legend:
# RAW-Dual [1] = experiment: NF-kB SEAP reporter activity, fold change vs agonist alone; cytotoxicity flag (confluency mask): not cytotoxic; higher = enhanced NF-kB activity
# In short: (§1)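 After 50 nL of library stock was delivered by pin tool to RAW-Dual macrophages (50,000 cells/well, DMEM, 384-well plates), a PRR agonist was added 1 h later and the plates were kept at 37 °C, 5% CO2. Twenty hours later, IRF was read from supernatant by QuantiLuc luminescence and NF-κB by QuantiBlue absorbance at 620 nm. Reporter activity is stated as fold change over agonist-alone wells. Wells with IncuCyte confluency under 70% of agonist controls in both mask sets were counted as cytotoxic.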
# RAW-Dual [2] = experiment: NF-kB SEAP reporter activity, fold change vs agonist alone; higher = enhanced NF-kB activity; conditions: library stock concentration (final ~1000-fold dilution): 10 mM
# In short: as §1
# RAW-Dual [3] = experiment: NF-kB SEAP reporter activity, fold change vs agonist alone; cytotoxicity flag (confluency mask): cytotoxic (confluency <70% of control); higher = enhanced NF-kB activity
# In short: as §1
# [4] = agonist: ODN 1826 (TLR9) 0.5 ug/mL
# [5] = agonist: Pam2CSK4 (TLR2/6) 0.1 ug/mL
# [6] = agonist: Pam3CSK4 (TLR2/1) 0.1 ug/mL
# [7] = cytotoxicity flag (confluency mask): not cytotoxic, agonist: Imiquimod (TLR7) […]
# [8] = cytotoxicity flag (confluency mask): not cytotoxic, agonist: MPLA (TLR4) […]
# [9] = cytotoxicity flag (confluency mask): cytotoxic (confluency <70% of control), agonist: Imiquimod (TLR7) […]
# [10] = cytotoxicity flag (confluency mask): cytotoxic (confluency <70% of control), agonist: MPLA (TLR4) […]
compound,measurement,setting,value
COC12C(COC(N)=O)C3=C(C(=O)C(C)=C(N)C3=O)N1CC1NC12 (centres undefined) (library stock concentration (final ~1000-fold dilution): 10 mM),NF-kB SEAP reporter activity,RAW-Dual [1]; agonist: LPS (TLR4) 0.1 ug/mL,2.79
same,NF-kB SEAP reporter activity,RAW-Dual [1]; [4],2.71
same,NF-kB SEAP reporter activity,RAW-Dual [1]; [5],1.89
same,NF-kB SEAP reporter activity,RAW-Dual [1]; [6],3.31
COC12C(COC(N)=O)C3=C(C(=O)C(C)=C(N)C3=O)N1CC1NC12 (centres undefined),NF-kB SEAP reporter activity,RAW-Dual [2]; [7],1.82
same,NF-kB SEAP reporter activity,RAW-Dual [2]; [8],1.79
CCN(CC)CCNC(=O)c1c(C)[nH]c(/C=C2/C(=O)Nc3ccc(-c4csc(-c5ccccc5)n4)cc32)c1C,NF-kB SEAP reporter activity,RAW-Dual [2]; [9],1.35
same,NF-kB SEAP reporter activity,RAW-Dual [2]; [10],1.55
CCN(CC)CCNC(=O)c1c(C)[nH]c(/C=C2/C(=O)Nc3ccc(-c4csc(-c5ccccc5)n4)cc32)c1C (library stock concentration (final ~1000-fold dilution): 10 mM),NF-kB SEAP reporter activity,RAW-Dual [3]; agonist: LPS (TLR4) 0.1 ug/mL,0.882
same,NF-kB SEAP reporter activity,RAW-Dual [3]; [4],0.397
same,NF-kB SEAP reporter activity,RAW-Dual [3]; [5],0.37
same,NF-kB SEAP reporter activity,RAW-Dual [3]; [6],0.645
COc1ccc(NC(=O)c2ccc(C(=N)N(C)C)cc2)c(C(=O)Nc2ccc(Cl)cn2)c1.O=C(O)/C=C\C(=O)O,NF-kB SEAP reporter activity,RAW-Dual [2]; [8],0.953
COc1ccc(NC(=O)c2ccc(C(=N)N(C)C)cc2)c(C(=O)Nc2ccc(Cl)cn2)c1.O=C(O)/C=C\C(=O)O (library stock concentration (final ~1000-fold dilution): 10 mM),NF-kB SEAP reporter activity,RAW-Dual [1]; agonist: LPS (TLR4) 0.1 ug/mL,0.955
same,NF-kB SEAP reporter activity,RAW-Dual [1]; [4],0.994
same,NF-kB SEAP reporter activity,RAW-Dual [1]; [5],1.1
same,NF-kB SEAP reporter activity,RAW-Dual [1]; [6],1.06
COc1cc2c(Oc3ccc4[nH]c(C)cc4c3F)ncnc2cc1OCCCN1CCCC1.O=C(O)/C=C\C(=O)O,NF-kB SEAP reporter activity,RAW-Dual [2]; [10],2.65
COc1cc2c(Oc3ccc4[nH]c(C)cc4c3F)ccnc2cc1OCC1(N)CC1.Cl.Cl (library stock concentration (final ~1000-fold dilution): 10 mM),NF-kB SEAP reporter activity,RAW-Dual [3]; agonist: LPS (TLR4) 0.1 ug/mL,1.7
same,NF-kB SEAP reporter activity,RAW-Dual [3]; [4],0.29
same,NF-kB SEAP reporter activity,RAW-Dual [3]; [5],1.17
same,NF-kB SEAP reporter activity,RAW-Dual [3]; [6],1.74
COc1cc2c(Oc3ccc4[nH]c(C)cc4c3F)ccnc2cc1OCC1(N)CC1.Cl.Cl,NF-kB SEAP reporter activity,RAW-Dual [2]; [9],1.53
same,NF-kB SEAP reporter activity,RAW-Dual [2]; [10],1.89
COc1cc2c(Oc3ccc4[nH]c(C)cc4c3F)ncnc2cc1OCCCN1CCCC1.O=C(O)/C=C\C(=O)O (library stock concentration (final ~1000-fold dilution): 10 mM),NF-kB SEAP reporter activity,RAW-Dual [3]; agonist: LPS (TLR4) 0.1 ug/mL,2.81
same,NF-kB SEAP reporter activity,RAW-Dual [3]; [4],0.402
same,NF-kB SEAP reporter activity,RAW-Dual [3]; [5],1.61
same,NF-kB SEAP reporter activity,RAW-Dual [3]; [6],1.15
COc1cc2c(Oc3ccc4[nH]c(C)cc4c3F)ncnc2cc1OCCCN1CCCC1,NF-kB SEAP reporter activity,RAW-Dual [2]; [9],1.98
same,NF-kB SEAP reporter activity,RAW-Dual [2]; [10],1.96
COc1cc2c(Oc3ccc4[nH]c(C)cc4c3F)ncnc2cc1OCCCN1CCCC1 (library stock concentration (final ~1000-fold dilution): 10 mM),NF-kB SEAP reporter activity,RAW-Dual [3]; agonist: LPS (TLR4) 0.1 ug/mL,0.671
same,NF-kB SEAP reporter activity,RAW-Dual [3]; [4],0.212
same,NF-kB SEAP reporter activity,RAW-Dual [3]; [5],1.03
same,NF-kB SEAP reporter activity,RAW-Dual [3]; [6],1.37
Cl.Nc1ccc(N=Nc2ccccc2)c(N)n1,NF-kB SEAP reporter activity,RAW-Dual [2]; [7],1.1
same,NF-kB SEAP reporter activity,RAW-Dual [2]; [8],1.08
Cl.Nc1ccc(N=Nc2ccccc2)c(N)n1 (library stock concentration (final ~1000-fold dilution): 10 mM),NF-kB SEAP reporter activity,RAW-Dual [1]; agonist: LPS (TLR4) 0.1 ug/mL,1.22
same,NF-kB SEAP reporter activity,RAW-Dual [1]; [4],0.928
same,NF-kB SEAP reporter activity,RAW-Dual [1]; [5],1.09
same,NF-kB SEAP reporter activity,RAW-Dual [1]; [6],0.933
Nc1nc(=O)n(C2CSC(CO)O2)cc1F (centres undefined),NF-kB SEAP reporter activity,RAW-Dual [2]; [7],0.983
same,NF-kB SEAP reporter activity,RAW-Dual [2]; [8],1.14
Nc1nc(=O)n(C2CSC(CO)O2)cc1F (centres undefined) (library stock concentration (final ~1000-fold dilution): 10 mM),NF-kB SEAP reporter activity,RAW-Dual [1]; agonist: LPS (TLR4) 0.1 ug/mL,0.99
same,NF-kB SEAP reporter activity,RAW-Dual [1]; [4],1.1
same,NF-kB SEAP reporter activity,RAW-Dual [1]; [5],1.1
same,NF-kB SEAP reporter activity,RAW-Dual [1]; [6],1.13
CCC(C)SSc1ncc[nH]1 (centres undefined),NF-kB SEAP reporter activity,RAW-Dual [2]; [7],1.51
same,NF-kB SEAP reporter activity,RAW-Dual [2]; [8],1.85
CCC(C)SSc1ncc[nH]1 (centres undefined) (library stock concentration (final ~1000-fold dilution): 10 mM),NF-kB SEAP reporter activity,RAW-Dual [1]; agonist: LPS (TLR4) 0.1 ug/mL,4.74
same,NF-kB SEAP reporter activity,RAW-Dual [1]; [4],2.67
same,NF-kB SEAP reporter activity,RAW-Dual [1]; [5],1.44
same,NF-kB SEAP reporter activity,RAW-Dual [1]; [6],2.7
Cc1[nH]c(/C=C2\C(=O)Nc3ccc(S(=O)(=O)Cc4c(Cl)cccc4Cl)cc32)c(C)c1C(=O)N1CCCC1CN1CCCC1 (centres undefined) (library stock concentration (final ~1000-fold dilution): 10 mM),NF-kB SEAP reporter activity,RAW-Dual [3]; agonist: LPS (TLR4) 0.1 ug/mL,0.658
same,NF-kB SEAP reporter activity,RAW-Dual [3]; [4],1.39
same,NF-kB SEAP reporter activity,RAW-Dual [3]; [5],0.551
same,NF-kB SEAP reporter activity,RAW-Dual [3]; [6],0.886
Cc1[nH]c(/C=C2\C(=O)Nc3ccc(S(=O)(=O)Cc4c(Cl)cccc4Cl)cc32)c(C)c1C(=O)N1CCCC1CN1CCCC1 (centres undefined),NF-kB SEAP reporter activity,RAW-Dual [2]; [9],2.04
same,NF-kB SEAP reporter activity,RAW-Dual [2]; [10],1.3
CC(C)Oc1ccc(C(=O)NC(CNC(=O)CN(C)C)Cc2ccc(-c3cn4cccc(C(C)O)c4n3)cc2)cc1Cl (centres undefined),NF-kB SEAP reporter activity,RAW-Dual [2]; [7],1.37
same,NF-kB SEAP reporter activity,RAW-Dual [2]; [8],1.39
CC(C)Oc1ccc(C(=O)NC(CNC(=O)CN(C)C)Cc2ccc(-c3cn4cccc(C(C)O)c4n3)cc2)cc1Cl (centres undefined) (library stock concentration (final ~1000-fold dilution): 10 mM),NF-kB SEAP reporter activity,RAW-Dual [1]; agonist: LPS (TLR4) 0.1 ug/mL,0.934
same,NF-kB SEAP reporter activity,RAW-Dual [1]; [4],0.199
same,NF-kB SEAP reporter activity,RAW-Dual [1]; [5],1.02
same,NF-kB SEAP reporter activity,RAW-Dual [1]; [6],1.03
Nc1ncnc2c1c(I)cn2C1OC(CO)C(O)C1O (centres undefined) (library stock concentration (final ~1000-fold dilution): 10 mM),NF-kB SEAP reporter activity,RAW-Dual [3]; agonist: LPS (TLR4) 0.1 ug/mL,0.213
same,NF-kB SEAP reporter activity,RAW-Dual [3]; [4],0.195
same,NF-kB SEAP reporter activity,RAW-Dual [3]; [5],0.0844
same,NF-kB SEAP reporter activity,RAW-Dual [3]; [6],0.123
Nc1ncnc2c1c(I)cn2C1OC(CO)C(O)C1O (centres undefined),NF-kB SEAP reporter activity,RAW-Dual [2]; [9],0.145
same,NF-kB SEAP reporter activity,RAW-Dual [2]; [10],0.26
C=C1CCC(O)CC1=CC=C1CCCC2(C)C1CCC2C(C)CCCC(C)C (centres undefined) (library stock concentration (final ~1000-fold dilution): 1 mM),NF-kB SEAP reporter activity,RAW-Dual [1]; agonist: LPS (TLR4) 0.1 ug/mL,0.593
same,NF-kB SEAP reporter activity,RAW-Dual [1]; [4],1.12
same,NF-kB SEAP reporter activity,RAW-Dual [1]; [5],1.12
same,NF-kB SEAP reporter activity,RAW-Dual [1]; [6],1.27
